Values joined by “and” are separate entries in the source; they are usually repeats but may differ in a detail not shown here. Equal values may be shown once. The campaign covered roughly 6,400 compounds. About 610 (9.5%) were called active. Cut-off read from the data, not from the text of the source: active = activity change below about -70%; inconclusive = no clear call, values can overlap the other calls; inactive = above that. The list comes from a sample in which actives are over-represented; it also holds similar structures and randomly drawn compounds. Where a structure was tested more than once in an assay, its records may differ in their call. Where a SMILES comes first, the peptide text is derived from it.
Test: T. gondii ME49Luc in HeLa cells, luciferase assay, 72 h, no IFN-y (AID 1259421)
Conditions: stronger effect = lower value, concentration not given here

Row | SMILES | activity change, negative = inhibition
1 | Cc1c(C(=O)c2cccc3ccccc23)c2cccc3c2n1[C@@H](CN1CCOCC1)CO3 | 46.7% (inactive)
2 | CC(=O)O[C@H]1C[C@H](O[C@H]2[C@@H](O)C[C@H](O[C@H]3[C@@H](O)C[C@H](O[C@H]4CC[C@@]5(C)C(CCC6C5C[C@@H](O)[C@]5(C)[C@@H](C7=CC(=O)OC7)CC[C@]65O)C4)O[C@@H]3C)O[C@@H]2C)O[C@H](C)[C@H]1O[C@@H]1O[C@H](CO)[C@@H](O)[C@H](O)[C@H]1O (stereo partly specified) | -75.3% (active) and -89.3% (active)
3 | NC1CCN(c2cccnc2)C1 (stereo unspecified) | 10.7% (inactive)
4 | C[C@@H]1O[C@@H](O[C@H]2C[C@@H](O)[C@]3(CO)C4C(CC[C@]3(O)C2)[C@@]2(O)CC[C@H](C3=CC(=O)OC3)[C@@]2(C)C[C@H]4O)[C@H](O)[C@H](O)[C@H]1O (stereo partly specified) | -88.6% (active)
5 | C=C(C)CN1CC[C@]23c4c5ccc(O)c4O[C@H]2c2[nH]c4ccccc4c2C[C@@]3(O)C1C5 | 3.03% (inactive) and 27.5% (inactive)
6 | O=C1NC(=S)NC(=O)C1C(=O)Nc1ccccc1 | 57.2% (inactive)
7 | CC(=O)OCC(=O)[C@H]1CC[C@H]2[C@@H]3CC[C@H]4C[C@H](O)CC[C@]4(C)[C@H]3C(=O)C[C@]12C | -8.47% (inactive)
8 | Cc1c2ccncc2c(C)c2c1[nH]c1ccccc12 | -83.1% (active)
9 | CN1Cc2ccccc2[C@@H]2c3cccc4[nH]cc(c34)C[C@H]21 | -78.9% (active)
10 | COc1ccc2c(c1)CN(C)CC2c1ccc(Cl)c(Cl)c1 (stereo unspecified) | 5.02% (inactive)
11 | c1ccc2c(c1)[nH]c1cnccc12 | -0.879% (inactive)
12 | CCC(CO)(C(=O)OC1CC2CCC(C1)[N+]2(C)C)c1ccccc1 (stereo unspecified) | 0.204% (inactive)
13 | C[C@@H]1CC[C@@]2(OC1)O[C@H]1C[C@H]3[C@@H]4CC=C5C[C@H](O[C@@H]6O[C@@H](CO)[C@@H](O[C@@H]7O[C@@H](C)[C@H](O)[C@@H](O)[C@@H]7O)[C@H](O)[C@H]6O[C@@H]6O[C@@H](C)[C@H](O)[C@@H](O)[C@H]6O)CC[C@]5(C)[C@@H]4CC[C@]3(C)[C@@H]1[C@H]2C | -18.3% (inactive)
14 | COC(=O)NC(=S)Nc1ccccc1NC(=S)NC(=O)OC | 8.42% (inactive) and 11.6% (inactive)
15 | CN(C(=O)Cc1ccc(Cl)c(Cl)c1)[C@H](CN1CCCC1)c1ccccc1 | 8.8% (inactive) and 17.5% (inactive)
16 | C/C(=C\c1csc(C)n1)[C@H]1C[C@@H]2O[C@]2(C)CCC[C@H](C)[C@H](O)[C@@H](C)C(=O)C(C)(C)[C@@H](O)CC(=O)O1 | -66.8% (inactive)
17 | CC(=O)Oc1ccc(Cl)c2cccnc12 | -3.09% (inactive)
18 | CN1CCc2cc3c(cc2C1O)OCO3 (stereo unspecified) | 7.57% (inactive)
19 | O=C(NC(=O)c1c(F)cccc1F)Nc1cc(Cl)c(OC(F)(F)C(F)C(F)(F)F)cc1Cl (stereo unspecified) | -81.8% (active) and -81.1% (active)
20 | O=C1Nc2ccccc2C2(CCN(CCc3ccc(C(F)(F)F)cc3)CC2)O1 | 16.5% (inactive) and 18.9% (inactive)
21 | CC1CC(C)C(=O)C(C(O)CC2CC(=O)NC(=O)C2)C1 (stereo unspecified) | -83.8% (active)
22 | C=CCN1CC[C@]2(C)c3cc(O)ccc3CC1[C@@H]2C | 17.7% (inactive)
23 | O=C(Nc1ccncc1)C(=O)c1cn(Cc2ccc(Cl)cc2)c2ccccc12 | -75.2% (active)
24 | N[C@@H](Cc1ccc(O)cc1)C(=O)NCC(=O)NCC(=O)O (H-Tyr-Gly-Gly-OH) | -5.06% (inactive)
25 | C[C@]12CCC(=O)C(=O)C1CC[C@@H]1[C@@H]2CC[C@]2(C)C(=O)CC[C@@H]12 (stereo partly specified) | 1.31% (inactive)
26 | NC(=O)CN1C[C@H](O)CC1=O | -40.7% (inactive)

Row | SMILES | activity change, negative = inhibition
27 | CCCC[N+]1(C)[C@@H]2CC(OC(=O)[C@@H](CO)c3ccccc3)C[C@H]1[C@@H]1O[C@@H]12 (stereo partly specified) | 2.27% (inactive)
28 | C[C@]12CC[C@H]3[C@@H](CC[C@@]45O[C@@H]4C(=O)C(C#N)C[C@]35C)[C@@H]1CC[C@@H]2O (stereo partly specified) | 6.81% (inactive)
29 | FC(F)(F)c1cccc(C2=CCN(CCc3ccc4ccccc4c3)CC2)c1 | 10.1% (inactive) and 11.9% (inactive)
30 | N#Cc1ccccc1-c1cc(-c2ccccn2)cn(-c2ccccc2)c1=O | 3.7% (inactive)
31 | COc1ccc(C[C@H]2NC[C@H](O)[C@H]2OC(C)=O)cc1 | -80.3% (active) and -86.5% (active)
32 | O=C(CCCN1CCC2(CC1)C(=O)N(Cc1cccc(F)c1)CN2c1ccccc1)c1ccc(F)cc1 | 10% (inactive) and -81.6% (active)
33 | COc1ccc2c(c1OC)C(=O)O[C@@H]2[C@H]1c2cc3c(cc2CCN1C)OCO3 | 2.97% (inactive)
34 | Oc1ccc2c3c1OC1c4[nH]c5ccccc5c4CC4(O)C(C2)N(CC2CC2)CCC314 (stereo unspecified) | 6.33% (inactive)
35 | C[C@]12CC[C@@H]3c4ccc(OC(=O)N(CCCl)CCCl)cc4CC[C@H]3[C@@H]1CC[C@@H]2OP(=O)(O)O | 10.9% (inactive)
36 | O=C(O)C(Cl)Cl | 30.7% (inactive)
37 | C[C@H](N)Cc1cnc[nH]1 | 10.9% (inactive)
38 | O=c1oc2ccccc2c(O)c1Cc1c(O)c2ccccc2oc1=O | -3.14% (inactive) and 12.5% (inactive)
39 | O=C1CCC[C@@H]2[C@@H]3CCCN4CCC[C@H](CN12)[C@@H]34 | 15.2% (inactive)
40 | Clc1ccc(C23CNCC2C3)cc1Cl (stereo unspecified) | 6.45% (inactive)
41 | C#C[C@]1(O)CC[C@H]2[C@@H]3CCC4=CC(=O)CCC4=C3C=C[C@@]21CC | -82.3% (active)
42 | CC[C@H]1CN2CCC1C[C@@H]2[C@H](O)c1ccnc2ccc(OC)cc12 (stereo partly specified) | 19.4% (inactive)
43 | C[C@]12CCC(=O)C=C1CCC1C2CC[C@@]2(C)C1CC[C@H]2O (stereo partly specified) | 2.85% (inactive)
44 | CC(C(=O)OC1CC2CCC(C1)N2C)c1ccc(Br)cc1 (stereo unspecified) | -1.35% (inactive) and 1.24% (inactive)
45 | NC(=O)CS(=O)C(c1ccccc1)c1ccccc1 (stereo unspecified) | -1.56% (inactive)
46 | C[C@@H]1O[C@@H](O[C@H]2CC[C@]3(C=O)C4CC[C@]5(C)[C@@H](C6=CC(=O)OC6)CC[C@]5(O)C4CC[C@]3(O)C2)[C@H](O)[C@H](O)[C@H]1O (stereo partly specified) | -76.4% (active)
47 | C[C@]12CC/C(=N\OCCN)C[C@@H]1C(=O)C[C@@H]1[C@@H]2CC[C@]2(C)C(=O)CC[C@@H]12 | 14.1% (inactive)
48 | COC(=O)C=CC(=O)NC1CCC2(O)C3Cc4ccc(O)c5c4C2(CCN3CC2CC2)C1O5 (stereo unspecified) | 12.8% (inactive)
49 | C[C@]12CCC(=O)C=C1CC[C@@H]1[C@@H]2C(=O)C[C@]2(C)C(=O)CC[C@@H]12 | 8.66% (inactive)
50 | O=Cc1cn(Cc2ccc(Cl)cc2)c2ccccc12 | 3.18% (inactive)
51 | CC(C)c1ccc2c(c1O)CC[C@H]1C3=C(CC[C@]21C)C(=O)OC3 | 0.532% (inactive)
52 | O=C(O)C(=O)CBr | -21.8% (inactive)

Row | SMILES | activity change, negative = inhibition
53 | Oc1ccc2c3c1OC1c4oc5ccccc5c4CC4(O)C(C2)N(CC2CC2)CCC314 (stereo unspecified) | -19.3% (inactive)
54 | c1ccc(CCCN2CCN(CCOC(c3ccccc3)c3ccccc3)CC2)cc1 | -51.1% (inactive) and -1.58% (inactive)
55 | CC(C)CC(NC(=O)C(Cc1ccccc1)NC(=O)CNC(=O)[C@H](C)NC(=O)C(N)Cc1ccc(O)cc1)C(=O)N[C@H](CCCN=C(N)N)C(=O)O (stereo partly specified) | 10.6% (inactive)
56 | CC1(C)C(=O)N(c2ccc(C#N)c(C(F)(F)F)c2)C(=O)N1CCCCO | 4.23% (inactive)
57 | COC(=O)/C=C/C(=O)N[C@@H]1CC[C@@]2(O)[C@H]3Cc4ccc(O)c5c4[C@@]2(CCN3CC2CC2)[C@H]1O5 | 16.5% (inactive)
58 | C=CCN1CC[C@]23c4c5ccc(O)c4OC2C(=O)CC[C@@]3(O)[C@H]1C5 (stereo partly specified) | 4.78% (inactive)
59 | O=C(N[C@H]1CN2CCC1CC2)c1cc2cccc(Cl)c2s1 | 25.6% (inactive)
60 | C[C@H](NC(=O)[C@@H](N)Cc1ccc(O)cc1)C(=O)NCC(=O)N(C)[C@@H](Cc1ccccc1)C(=O)N[C@H](CO)CCS(C)=O (stereo partly specified) | 12.9% (inactive)
61 | CN1C2C[C@H](OC(=O)[C@H](CO)c3ccccc3)C[C@H]1[C@@H](O)C2 | 4.91% (inactive)
62 | CC(C)[C@]1(O)[C@@H](OC(=O)c2ccc[nH]2)[C@@]2(O)[C@@]3(C)C[C@]4(O)O[C@@]5([C@H](O)[C@@H](C)CC[C@]35O)[C@@]2(O)C41C | 7.71% (inactive)
63 | C[C@H](Cc1ccc(OCC(=O)O)cc1)NC[C@H](O)c1cccc(Cl)c1 | 4.02% (inactive) and 20.9% (inactive)
64 | CC1OC(OC2CC(O)C3(CO)C4C(O)CC5(C)C(C6=CC(=O)OC6)CCC5(O)C4CCC3(O)C2)C(O)C(O)C1O (stereo unspecified) | -83.7% (active)
65 | C[C@]12CCC3[C@@H](CC[C@@H]4C[C@H](O)CC[C@]34C)[C@@H]1CCC2=O (stereo partly specified) | 8.25% (inactive)
66 | Cc1nnc2ccc(-c3cccc(C(F)(F)F)c3)nn12 | -56.7% (inactive) and -76.7% (active)
67 | CCCCCCCCCCCCCC(=O)O[C@@H]1[C@@H](C)[C@@]2(O)[C@@H](C=C(CO)C[C@]3(O)C(=O)C(C)=C[C@@H]23)[C@@H]2C(C)(C)[C@]12OC(C)=O | -85.6% (active) and -84.7% (active)
68 | C[C@]12C[C@H]3S[C@H]3C[C@@H]1CC[C@@H]1[C@@H]2CC[C@]2(C)[C@@H](O)CC[C@@H]12 | -16.5% (inactive)
69 | CC(=O)OC1CC[C@@]2(C)C(CCC3C2CC[C@]2(C)C(C4=CC(=O)OC4)C(OC(C)=O)CC32O)C1 (stereo partly specified) | -91.6% (active)
70 | CC(C)=CCCC1(C)C=Cc2c(O)c3c(c(CC=C(C)C)c2O1)OC12C(=CC4CC1C(C)(C)OC2(CC=C(C)C(=O)O)C4=O)C3=O (stereo unspecified) | -77.9% (active)
71 | COC(=O)CN1CN(c2ccccc2)C2(CCN(Cc3ccc4ccccc4c3)CC2)C1=O | 13.3% (inactive)
72 | CC(C)=CCCN1CCC(NC(=O)[C@](O)(c2ccccc2)C2CCCC2)CC1 | 1.64% (inactive)
73 | CC(N)Cn1ccc2cc(F)c(Cl)cc21 (stereo unspecified) | 4.63% (inactive)
74 | CN(C(=O)Cc1ccccc1)C(CN1CCCC1)c1ccccc1 (stereo unspecified) | 6.5% (inactive)
75 | CCNC(=O)[C@H]1O[C@@H](n2cnc3c(N)ncnc32)[C@H](O)[C@@H]1O | -4.22% (inactive)
76 | C#Cc1cccc2c1c(C(=O)c1ccc(Cn3c(C)nc4cnccc43)c(F)c1)cn2C(=O)N(C)C | -7.53% (inactive)
